# Measured values as given in the supplement of paper PMC6555819.
# Key:
# Assay in all cases: PBM binding z-score (relative to random genomic background probes); higher = stronger binding; sequences stand for … in GC…GCGATTGACAGCGTAGAATGAAGG
# [1] = test system: FXR:RXRa (NR concentration 270 nM, RXRa partner concentration 90 nM)
# How it was run: (§1)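 Random background probes are the reference for binding z-scores. These scores derive from regression-normalized fluorescence on custom Agilent 4×180K protein-binding microarrays incubated 1 h with ligand-free nuclear receptor dimers. Binding was detected with antibodies against each partner (one per run).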
# [2] = test system: LXRa:RXRa (NR concentration 270 nM, RXRa partner concentration 90 nM)
# How it was run: as §1
# [3] = test system: LXRa homodimer (NR concentration 270 nM)
# How it was run: as §1
# [4] = test system: LXRb:RXRa (NR concentration 270 nM, RXRa partner concentration 90 nM)
# How it was run: as §1
# [5] = test system: LXRb homodimer (NR concentration 270 nM)
# How it was run: as §1
# [6] = test system: PPARa:RXRa (NR concentration 270 nM, RXRa partner concentration 90 nM)
# How it was run: as §1
# [7] = test system: PPARg:RXRa (NR concentration 180 nM, RXRa partner concentration 90 nM)
# How it was run: as §1
# [8] = test system: PPARg:RXRa 270nM:90nM, anti-RXR (NR concentration 270 nM, RXRa partner concentration 90 nM)
# How it was run: as §1
# [9] = test system: PPARg:RXRa 30nM:10nM, anti-RXR (NR concentration 30 nM, RXRa partner concentration 10 nM)
# How it was run: as §1
# [10] = test system: PPARg:RXRa 90nM:30nM, anti-RXR (NR concentration 90 nM, RXRa partner concentration 30 nM)
# How it was run: as §1
# [11] = test system: PPARg:RXRa DBDmut IVT, anti-RXR (DBD mutation: RXRa K156A/R161A, NR concentration 270 nM, RXRa partner concentration 90 nM)
# How it was run: as §1
# [12] = test system: PPARg:RXRa IVT, anti-PPARg (NR concentration 270 nM, RXRa partner concentration 90 nM)
# How it was run: as §1
# [13] = test system: PPARg DBDmut:RXRa IVT, anti-PPARg (DBD mutation: PPARg1 K132A/R137A, NR concentration 270 nM, RXRa partner concentration 90 nM)
# How it was run: as §1
# [14] = test system: PPARg DBDmut IVT, anti-PPARg (DBD mutation: PPARg1 K132A/R137A, NR concentration 270 nM)
# How it was run: as §1
# [15] = test system: PPARg homodimer (NR concentration 180 nM)
# How it was run: as §1
# [16] = test system: PXR:RXRa (NR concentration 270 nM, RXRa partner concentration 90 nM)
# How it was run: as §1
# [17] = test system: PXR homodimer (NR concentration 270 nM)
# How it was run: as §1
# [18] = test system: RARa:RXR (NR concentration 270 nM, RXRa partner concentration 90 nM)
# How it was run: as §1
# [19] = test system: RARa homodimer (NR concentration 270 nM)
# How it was run: as §1
# [20] = test system: RARb:RXRa (NR concentration 270 nM, RXRa partner concentration 90 nM)
# How it was run: as §1
Sequence,PBM binding z-score [1],PBM binding z-score [2],PBM binding z-score [3],PBM binding z-score [4],PBM binding z-score [5],PBM binding z-score [6],PBM binding z-score [7],PBM binding z-score [8],PBM binding z-score [9],PBM binding z-score [10],PBM binding z-score [11],PBM binding z-score [12],PBM binding z-score [13],PBM binding z-score [14],PBM binding z-score [15],PBM binding z-score [16],PBM binding z-score [17],PBM binding z-score [18],PBM binding z-score [19],PBM binding z-score [20]
ATATGTAGGTTACATACGGGTCATTCAGGCTATG,2.41,4.56,1.98,2.83,0.718,4.43,6.06,4.92,2.62,4.19,7.45,7.06,2.47,2.75,1.74,3.1,0.979,3.65,0.636,2.33
ATATGTAGGTTAAGGGTCAATCAGGTTGGTTCGC,4.97,4.62,1.8,4.47,1.35,6.65,11.6,9.7,10.1,10.8,7.74,7.77,1.78,2.49,4.11,5.32,1.21,5.74,2.21,3.64
ACAGACAGGTGATGAAGGTAACTTAGGCTATCAT,-0.131,-0.0415,-0.322,0.0367,-0.119,0.169,0.55,-0.195,-0.0102,-0.0594,0.373,0.171,0.414,0.165,0.0231,-0.0368,-0.316,0.217,0.132,0.163
CTTTACGGGTCACGAGGTTATAGCACGACGAGCG,7.21,5.4,1.34,4.38,0.444,6.35,8.06,7.02,4.31,6.25,5.55,6.46,1.86,2.29,2.93,4.96,0.279,6.19,0.513,4.81
TGAATGAGGTTAAAGATCAGGAAACGTGGCGTCG,3.12,2.5,-0.309,1.69,-0.0435,4.49,5.58,6.34,4.41,6.93,2.17,3.35,0.769,0.42,1.22,2.17,-0.325,3.49,-0.294,1.94
CCTCGGAGAACAGAAGGTCAGAGCTGTCCGCTTT,1.13,1.7,0.757,1.3,-0.0418,1.85,-0.162,0.587,-0.776,0.369,0.0999,-0.304,-1.44,-1.47,1.67,1.44,0.0963,1.92,0.634,2.42
CCTAGTTGGACAAGGTCACACACGCTATAGGTAC,3.57,3.53,1.48,3.58,0.67,4.1,2.58,2.92,0.968,2.08,0.793,2.52,0.526,0.701,3.15,3.9,1.97,4.4,2.1,3.85
CGTCCAAGGTCAATGCTAGGTCAGTGATAGCATT,6.64,5.38,2.71,4.07,0.685,5.03,4.12,4.4,1.74,3.05,3.49,4.23,0.259,0.244,6.16,5.12,2,6.2,2.14,5.21
TCTTGTAGATCAACAGTAGGTTAAGAAAGATCGA,0.361,0.659,0.0852,0.659,-0.18,1.13,0.249,1.49,2.78,2.39,2.46,1.72,0.934,0.698,0.243,0.284,-0.303,0.504,0.265,0.132
TCATATAGGTAATACAGGTGATAGTCGGCATCTA,0.719,1,0.507,0.789,0.315,1.36,1.6,2.3,3.98,3.1,4.04,3.01,1.19,2.05,1.08,0.592,0.285,0.723,1.73,0.484
TTACCAAGGTGATGGTCGTTGATCCCTCTGTAGA,0.274,0.0639,-0.222,0.219,-0.598,0.442,-0.08,0.334,0.217,0.0112,1.08,1.23,-0.135,0.288,0.359,-0.171,-0.42,0.272,0.249,0.312
CGTCCAAGGTCAATGCTTGGTCAGTGAAAGCATT,6.4,4.57,0.472,3.42,0.327,4.9,3.44,4,0.746,2.46,2.65,3.19,-0.682,-0.881,3.32,3.86,0.527,4.45,0.0669,5.03
ACTTACAGGTCAACGAGGTTATAGCACGCGTATA,6.79,5.97,3.32,4.66,1.8,5.76,5.5,5.63,2.14,4.37,4.4,4.7,1.92,1.44,2.53,5.25,5.38,4.94,1.81,4.52
CCGACTGGGGCATAACGTTACCATAAGCCAGCCC,-0.396,-0.323,-0.401,-0.205,-1.06,0.0712,0.89,0.484,-0.471,0.117,2.66,1.66,-0.938,-1.07,-0.33,-0.824,-0.237,-0.522,0.566,0.162
AGAATGAGGTTATACGTAGAGCAGGGAAGAAAGT,2.07,1.8,-0.116,1.59,0.336,2.98,1.76,2.08,0.738,1.52,3.85,2.15,1.23,1.06,1.79,1.13,0.781,1.57,0.0508,1.51
ATATGTAGGTTAGCTGCGGTCATTCAGACTAGGC,1.46,5.96,4.17,2.56,0.134,2.82,3.47,3.02,0.942,2.27,6.89,6.05,1.21,1.12,0.698,3.39,0.151,1.21,0.221,1.88
CTACCAAGGTGAACAGGGTCGTTGATTACTATTC,1.07,0.788,-0.0558,1.58,-0.226,2.32,1.23,1.38,0.0525,0.997,1.92,2.88,0.525,0.178,0.785,1.89,0.796,2.11,0.321,1.75
ATCTCTACGTAACAAGTTCAGTGAAAGAGAGGAC,0.253,0.5,0.496,0.811,1.27,0.449,0.368,0.316,0.334,0.321,-0.487,0.36,1.13,1.51,0.708,1.56,2.01,0.741,0.878,1.46
ATCTCTAGGTAACCAAGTTCGGTGAATGCCGAAC,0.162,0.167,0.0553,0.11,0.555,0.569,0.336,0.74,0.0695,0.909,3.09,2.93,1.06,1.09,0.509,0.501,0.469,0.415,0.268,0.571
CCTACTGGGCCACGATAGGTCATTGATTCAGTGA,0.91,3.95,1.66,1.74,-0.503,2.79,2.44,3.11,0.577,1.86,5.57,5.44,0.89,-0.512,1.33,1.49,0.172,2.14,0.152,2.06
CGAACTAGGTCATTGACAGGGCAGTGAATAGTAA,4.4,3.17,0.428,1.99,-0.104,4.74,7.4,6.18,3.75,5.96,8.27,7.87,2.56,1.37,2.24,1.69,0.134,2.69,0.301,3.72
GGAACGAGGGCATTCGAGTTGAGAGCATGGCGAT,1.64,1.88,-0.277,0.172,-0.777,1.5,0.715,1.11,-0.289,0.498,3.26,2.42,-0.0251,-0.828,-0.126,3.24,0.951,0.847,-0.731,1.99
CCGACTGGGGCGTAAGGTTACCATAAGCCAGCCC,0.247,1.35,-0.338,0.704,-1.25,1.35,1.19,2.42,0.143,1.7,0.446,0.275,-1.37,-0.827,0.0631,0.213,-0.391,0.883,-0.676,1
TAGCCTAGGTCATTCAGGGGCCGGTATAGAAAGC,4.65,3.59,1.03,2.73,1.63,3.57,1.87,2.46,0.494,1.41,1.8,2.62,0.426,-0.644,1.79,2.11,-0.0709,3.04,-0.178,3.79
GTACCAAGGTGAATATGTCGTTGATGAGTAGGCG,0.455,0.146,-0.0291,-0.0194,-0.329,0.873,0.753,0.42,0.0719,0.185,1.28,1.95,0.633,0.3,1.32,-0.126,0.282,0.44,0.46,1.22
TCTTGTAGCTCAACAGGAGGTTAAGAAAGATCGA,-0.163,0.472,-0.218,0.222,-0.709,0.659,-0.365,0.868,2.01,1.4,0.679,-0.415,0.889,0.0315,-0.822,0.474,-0.26,0.724,-0.715,-0.0252
TTACCCAGGTGAAGGTCGTTGATCCCTCTGTAGA,1.67,1.53,-0.000155,1.21,-0.632,1.77,0.932,1.73,0.687,1.04,1.24,2.58,-0.304,-0.0545,0.499,1.12,0.0205,1.6,-1.08,1.23
TCTAGCAGGCCAGAGGGTCACTCCAGAGGTACGG,0.862,0.694,-0.544,0.582,-0.995,1.91,1.19,2.54,1.72,2.31,0.669,0.586,-1.43,-1.75,0.69,1.08,-0.334,1.92,-0.787,1.89
